Out of some 5,500 compounds screened, about 2,000 (36%) were called active. Inconclusive results (about 18%) are left out. No stated cut-off is given here; in the data, active means normalized growth mostly below about 0.91 (no sharp cut-off); inconclusive means no clear call, values can overlap the other calls; inactive means mostly above about 0.92. This is one part of the list.
Test: chemical genetic growth profiling, strain panel (AID 1159580);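 further: tested at 20 µM; growth read once vehicle control cultures reached saturation at 30 °C; 1 = growth at the plate median or of vehicle wells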
Details: growth OD

Measured: normalized growth

O=C1O[C@@H](CO)[C@H](O)[C@@H](O)[C@@H]1O
inactive: S. cerevisiae deletion strains, locus YJR066W, strain TOR1, stronger effect = lower value 0.965 | S. cerevisiae deletion strains, locus YKL009W, strain mrt4, stronger effect = lower value 1.02 | S. cerevisiae deletion strains, locus YKL068W, stronger effect = lower value 0.999 | S. cerevisiae deletion strains, locus YKL085W, strain MDH1 (second series), stronger effect = lower value 0.998 | S. cerevisiae deletion strains, locus YKL085W, strain MDH1, stronger effect = lower value 0.998 | S. cerevisiae deletion strains, locus YKL160W, strain elf1, stronger effect = lower value 1.02 | S. cerevisiae deletion strains, locus YKL190W, strain CNB1, stronger effect = lower value 0.999 | S. cerevisiae deletion strains, locus YKR001C, strain vps1, stronger effect = lower value 0.985 | S. cerevisiae deletion strains, locus YKR026C, strain gcn3, stronger effect = lower value 1.01 | S. cerevisiae deletion strains, locus YKR091W, strain srl3, stronger effect = lower value 1.01 | S. cerevisiae deletion strains, locus YLL001W, strain dnm1, stronger effect = lower value 1.01 | S. cerevisiae deletion strains, locus YLL026W, stronger effect = lower value 1.02 | S. cerevisiae deletion strains, locus YLL041C, strain sdh2, stronger effect = lower value 1.02 | S. cerevisiae deletion strains, locus YLR027C, strain aat2, stronger effect = lower value 1.02 | S. cerevisiae deletion strains, locus YLR039C, strain RIC1, stronger effect = lower value 1.03 | S. cerevisiae deletion strains, locus YLR058C, strain SHM2, stronger effect = lower value 1.01 | S. cerevisiae deletion strains, locus YLR102C, strain apc9, stronger effect = lower value 1.01 | S. cerevisiae deletion strains, locus YLR113W, strain HOG1, stronger effect = lower value 0.963 | S. cerevisiae deletion strains, locus YLR221C, strain rsa3, stronger effect = lower value 1.01 | S. cerevisiae deletion strains, locus YLR258W, strain gsy2, stronger effect = lower value 1.04 | S. cerevisiae deletion strains, locus YLR262C, strain YPT6 (second series), stronger effect = lower value 1 | S. cerevisiae deletion strains, locus YLR262C, strain YPT6, stronger effect = lower value 1.08 | S. cerevisiae deletion strains, locus YLR268W, strain sec22, stronger effect = lower value 1.01 | S. cerevisiae deletion strains, locus YLR320W, strain mms22, stronger effect = lower value 1.02 | S. cerevisiae deletion strains, locus YLR330W, strain CHS5, stronger effect = lower value 1.01 | S. cerevisiae deletion strains, locus YLR342W, strain FKS1 (second series), stronger effect = lower value 1.04 | S. cerevisiae deletion strains, locus YLR342W, strain FKS1, stronger effect = lower value 1.03 | S. cerevisiae deletion strains, locus YLR357W, strain rsc2, stronger effect = lower value 1.01 | S. cerevisiae deletion strains, locus YLR370C, strain arc18, stronger effect = lower value 1.03 | S. cerevisiae deletion strains, locus YLR371W, strain rom2, stronger effect = lower value 1.01 | S. cerevisiae deletion strains, locus YLR384C, strain iki3, stronger effect = lower value 1.01 | S. cerevisiae deletion strains, locus YLR418C, strain cdc73, stronger effect = lower value 1.04 | S. cerevisiae deletion strains, locus YML016C, strain PPZ1, stronger effect = lower value 1.01 | S. cerevisiae deletion strains, locus YML032C, strain rad52, stronger effect = lower value 0.991 | S. cerevisiae deletion strains, locus YML120C, strain ndi1, stronger effect = lower value 1.01 | S. cerevisiae deletion strains, locus YML124C, strain tub3, stronger effect = lower value 1 | S. cerevisiae deletion strains, locus YMR058W, strain fet3, stronger effect = lower value 1.03 | S. cerevisiae deletion strains, locus YMR078C, strain ctf18, stronger effect = lower value 1 | S. cerevisiae deletion strains, locus YMR125W, strain sto1, stronger effect = lower value 1.02 | S. cerevisiae deletion strains, locus YMR129W, stronger effect = lower value 1.02 | S. cerevisiae deletion strains, locus YMR205C, strain PFK2, stronger effect = lower value 1.04 | S. cerevisiae deletion strains, locus YMR223W, strain ubp8, stronger effect = lower value 1.04 | S. cerevisiae deletion strains, locus YMR231W, strain pep5, stronger effect = lower value 1.02 | S. cerevisiae deletion strains, locus YMR307W, strain GAS1, stronger effect = lower value 1.05 | S. cerevisiae deletion strains, locus YNL067W, strain RPL9B, stronger effect = lower value 0.994 | S. cerevisiae deletion strains, locus YNL071W, strain lat1, stronger effect = lower value 1.02 | S. cerevisiae deletion strains, locus YNL128W, strain TEP1, stronger effect = lower value 1.02 | S. cerevisiae deletion strains, locus YNL183C, strain NPR1, stronger effect = lower value 0.944 | S. cerevisiae deletion strains, locus YNL209W, strain ssb2, stronger effect = lower value 1.03 | S. cerevisiae deletion strains, locus YNL233W, strain BNI4, stronger effect = lower value 1 | S. cerevisiae deletion strains, locus YNL248C, strain rpa49, stronger effect = lower value 1.06 | S. cerevisiae deletion strains, locus YNL250W, strain rad50, stronger effect = lower value 1.05 | S. cerevisiae deletion strains, locus YNL271C, strain bni1, stronger effect = lower value 0.993 | S. cerevisiae deletion strains, locus YNL298W, strain CLA4, stronger effect = lower value 1.01 | S. cerevisiae deletion strains, locus YNL307C, strain MCK1, stronger effect = lower value 1 | S. cerevisiae deletion strains, locus YNL322C, strain KRE1 (second series), stronger effect = lower value 1 | S. cerevisiae deletion strains, locus YNR049C, strain mso1, stronger effect = lower value 1.02 | S. cerevisiae deletion strains, locus YNR052C, strain pop2, stronger effect = lower value 1.01 | S. cerevisiae deletion strains, locus YOL006C, strain TOP1, stronger effect = lower value 0.992 | S. cerevisiae deletion strains, locus YOL012C, strain htz1 0.898 | S. cerevisiae deletion strains, locus YOL147C, strain pex11, stronger effect = lower value 1 | S. cerevisiae deletion strains, locus YOR001W, strain rrp6, stronger effect = lower value 1.01 | S. cerevisiae deletion strains, locus YOR061W, strain CKA2, stronger effect = lower value 1 | S. cerevisiae deletion strains, locus YOR069W, strain VPS5, stronger effect = lower value 1.01 | S. cerevisiae deletion strains, locus YOR070C, strain gyp1, stronger effect = lower value 1.03 | S. cerevisiae deletion strains, locus YOR080W, strain dia2, stronger effect = lower value 1.01 | S. cerevisiae deletion strains, locus YOR083W, strain WHI5, stronger effect = lower value 0.994 | S. cerevisiae deletion strains, locus YOR106W, strain vam3, stronger effect = lower value 1.01 | S. cerevisiae deletion strains, locus YOR136W, strain idh2, stronger effect = lower value 0.99 | S. cerevisiae deletion strains, locus YOR144C, strain elg1, stronger effect = lower value 1.01 | S. cerevisiae deletion strains, locus YOR184W, strain ser1, stronger effect = lower value 1 | S. cerevisiae deletion strains, locus YOR231W, strain MKK1, stronger effect = lower value 0.968 | S. cerevisiae deletion strains, locus YOR265W, strain rbl2, stronger effect = lower value 1.02 | S. cerevisiae deletion strains, locus YOR270C, strain vph1, stronger effect = lower value 1.06 | S. cerevisiae deletion strains, locus YOR290C, strain snf2, stronger effect = lower value 1.04 | S. cerevisiae deletion strains, locus YOR316C, strain cot1, stronger effect = lower value 1.01 | S. cerevisiae deletion strains, locus YPL051W, strain arl3, stronger effect = lower value 1 | S. cerevisiae deletion strains, locus YPL055C, strain LGE1, stronger effect = lower value 0.958 | S. cerevisiae deletion strains, locus YPL078C, strain atp4, stronger effect = lower value 1.03 | S. cerevisiae deletion strains, locus YPL106C, strain sse1, stronger effect = lower value 1.04 | S. cerevisiae deletion strains, locus YPL240C, strain hsp82, stronger effect = lower value 1.01 | S. cerevisiae deletion strains, locus YPL241C, strain CIN2, stronger effect = lower value 1 | S. cerevisiae deletion strains, locus YPL256C, strain CLN2, stronger effect = lower value 0.953 | S. cerevisiae deletion strains, locus YPR119W, strain clb2, stronger effect = lower value 1 | S. cerevisiae deletion strains, locus YPR141C, strain kar3, stronger effect = lower value 0.989 | S. cerevisiae deletion strains, locus YPR163C, strain tif3, stronger effect = lower value 1 | S. cerevisiae deletion strains, locus YPR167C, strain met16, stronger effect = lower value 1.01 | S. cerevisiae deletion strains, strain wtn01, stronger effect = lower value 0.997 | S. cerevisiae strains, strain wild type, stronger effect = lower value 1
